In all, about 310,000 compounds went through this assay and about 14,000 (4.5%) showed an effect of 50% or more. Effects have a minus sign here. The entries come from a sample that favours strong results as a whole.
target: human ether-à-go-go-related gene (hERG) potassium channel (human, UniProt Q12809); assay: primary screen, population patch clamp on CHO cells stably expressing hERG; higher = less effect of the substance
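Also: peak tail current of the secondary pulse compared with the same well before compound.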

Chain of human ether-à-go-go-related gene (hERG) potassium channel (Q12809 whole entry, looked up): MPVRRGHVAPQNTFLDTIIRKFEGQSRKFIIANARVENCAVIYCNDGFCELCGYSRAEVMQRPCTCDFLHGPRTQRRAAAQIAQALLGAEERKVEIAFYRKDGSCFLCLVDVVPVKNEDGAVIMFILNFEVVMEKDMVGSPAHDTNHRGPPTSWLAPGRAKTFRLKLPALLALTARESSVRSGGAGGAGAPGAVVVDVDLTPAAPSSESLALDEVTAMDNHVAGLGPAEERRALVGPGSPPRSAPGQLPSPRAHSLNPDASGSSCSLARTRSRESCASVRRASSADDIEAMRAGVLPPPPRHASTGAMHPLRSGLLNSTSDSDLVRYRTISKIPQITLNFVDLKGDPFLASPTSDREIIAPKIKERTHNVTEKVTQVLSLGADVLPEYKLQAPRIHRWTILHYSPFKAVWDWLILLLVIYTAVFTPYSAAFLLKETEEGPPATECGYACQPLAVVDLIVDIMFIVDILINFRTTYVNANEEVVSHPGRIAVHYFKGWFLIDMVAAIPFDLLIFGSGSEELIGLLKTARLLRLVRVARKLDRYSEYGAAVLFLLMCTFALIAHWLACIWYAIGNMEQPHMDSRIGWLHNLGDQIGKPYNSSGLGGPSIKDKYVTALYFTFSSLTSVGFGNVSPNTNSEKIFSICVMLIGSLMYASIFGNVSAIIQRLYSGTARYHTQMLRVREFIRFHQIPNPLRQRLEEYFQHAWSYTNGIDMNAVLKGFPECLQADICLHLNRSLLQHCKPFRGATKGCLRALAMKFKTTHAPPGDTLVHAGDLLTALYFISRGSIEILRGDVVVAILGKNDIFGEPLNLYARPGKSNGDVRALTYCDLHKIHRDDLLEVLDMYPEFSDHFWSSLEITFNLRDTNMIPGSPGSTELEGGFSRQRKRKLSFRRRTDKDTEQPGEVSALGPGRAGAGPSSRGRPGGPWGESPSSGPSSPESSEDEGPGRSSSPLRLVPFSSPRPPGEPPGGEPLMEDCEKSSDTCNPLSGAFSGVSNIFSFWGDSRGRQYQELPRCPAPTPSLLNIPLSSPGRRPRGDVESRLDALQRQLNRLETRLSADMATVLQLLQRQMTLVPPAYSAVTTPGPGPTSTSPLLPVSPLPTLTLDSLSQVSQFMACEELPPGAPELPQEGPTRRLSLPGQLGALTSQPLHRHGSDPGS

SMILES | hERG current change (%, negative = inhibition) at 10uM [%]
O=c1[nH]c(/C=C/c2cccc3ccccc23)nc2ccccc12 | 36.4
O=C(C[n+]1cccc(NC(=O)c2ccccc2)c1)c1ccccc1.[Br-] | -18.1
CN(Cc1cnccn1)C(=O)C1CCC(=O)N(CCc2ccc(Cl)cc2)C1 (stereo not drawn) | -67.9
COc1ccc2c(c1)[nH]c1c(=O)n(/N=C/c3ccc(OC)c(COc4ccccn4)c3)cnc12 | -9.63
Cc1ccc(C(c2nnnn2Cc2ccccc2)N2CCN(Cc3ccccc3)CC2)cc1 (stereo not drawn) | -79
Cc1cccc(OCCn2c(=O)n(C)c3ccccc32)c1 | -13.6
COc1ccccc1NC(=O)CC(c1ccc(OC(C)C)cc1)c1ccccc1OC (stereo not drawn) | -1.62
CCc1ccc(C(C(=O)NC2CCCC2)N(C(=O)/C=C/C(=O)Nc2cc(C)on2)c2ccccc2C)cc1 (stereo not drawn) | 9.58
O=C(c1cc(O)c(O)c([N+](=O)[O-])c1)c1ccccc1F | 2.56
Cl.O=C(CN1CCN(C2CCCCC2)CC1)Nc1cccc2ccccc12 | -31.2
Nc1ccc(C2(c3ccc(N)cc3)OC(=O)c3ccccc32)cc1 | -6.43
O=[N+]([O-])c1ccc(OC/C=C2\Oc3ccc([N+](=O)[O-])cc3C2N2CCOCC2)cc1 (stereo not drawn) | -71.7
COCCCN(Cc1cccs1)S(=O)(=O)c1c[nH]c(C(=O)OC)c1 | -8.01
Cc1ccc(-c2noc(-c3ccccc3C(=O)NCC3CCCO3)n2)cc1 (stereo not drawn) | -18.6
OCCOc1cccc(CN2CCC(CO)(CCOc3ccccc3)CC2)c1 | -51.3
O=C(c1ccc(Cl)c([N+](=O)[O-])c1)N1CCN(Cc2ccc3c(c2)OCO3)CC1 | -26.7
COc1ccc(SC[C@H](Cc2ccccc2)N2CCN(CCc3ccccc3)CCC2=O)cc1 | -74.6
Cn1nnc(NC(=O)/C=C/c2ccco2)n1 | 8.33
CCOc1cc(C(=S)N2CCCCC2)ccc1OS(=O)(=O)c1ccc(Cl)cc1 | -1.37
Cc1ccc(CN(C)c2nc(-c3cccnc3)nc3ccccc23)o1 | 12.7
Oc1ccc(-c2nnc(Nc3cccc(O)c3)c3ccccc23)cc1 | -7.99

— paper PMC4336329 (PLoS ONE, 2015)
